Experiment [1] is described as follows: Nuclear factor erythroid 2-related factor 2/antioxidant responsive element (Nrf2/ARE) small molecule agonists: luciferase reporter gene qHTS assay in human keratinocytes (AID 1919969). Also: nearly all actives have a fitted effect of over 35% in size. Also: potency is read from the fitted curve at half-maximal effect.
Experiment [2] addresses KiSS-1 receptor (Homo sapiens) (UniProt Q969F8). As to the kind of experiment: Human kisspeptin (KISS1R) small molecule agonists, calcium flux assay in KISS1R-HEK293 cells (AID 1920064; active = well fitted activation curve with a large enough effect in the repeat runs). Summed up: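 Stable human KISS1R HEK293 line; 18 h plating, 37 C/5% CO2; calcium dye 1 h 37 C; compound pin transfer; kinetic fluorescence Ex/Em 480/540, 3 min.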
A general note: A change in cytosolic calcium serves as a functional read-out for many receptors and channels.

Experiment [3] in a line: G protein-coupled receptor (GPCR) small molecule agonists, calcium flux assay: HEK293 wild type cell line counter screen (AID 1920065). Summed up:
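Kinetic fluorescence at Ex/Em 480/540, recorded every second over 3 min, served as the read-out after compound addition. Each compound was tested at 15 concentrations in triplicate on cells pre-loaded with calcium dye for 1 h.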

Experiment [4] in a line: p53 small molecule agonists, cell-based qHTS assay with human liver microsomes (AID 1963577). In outline: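 Cells carrying a p53-responsive bla reporter were rested 5 h (37 C, 5% CO2) before compound transfer. Human liver microsomes plus NADPH, 0.5 mg/mL final apiece, supplied metabolism during the 16 h 37 C exposure.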
(In general: Quantitative high-throughput screening tests each substance at several concentrations.)

A short description of experiment [5]: p53 small molecule agonists, cell-based qHTS assay with rat liver microsomes (AID 1963578). In outline: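 Fluorescence from a beta-lactamase reporter under a p53 response element was measured after cells had been incubated 16 h at 37 C with test compound and rat liver microsomes plus NADPH (0.5 mg/mL final each).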
Experiment [6] in a line: p53 small molecule agonists, cell-based qHTS assay: qHTS cell viability counter screen (AID 1963581). Also: nearly all actives have a fitted effect of over 45% in size. Also: potency is read from the fitted curve at half-maximal effect. Summed up:
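HCT-116 p53RE-bla cells, 4,000/well, plated 5 h before compound pin transfer; 16 h at 37 C; bla substrate 2 h RT; then CellTiter-Glo, 30 min RT, luminescence.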

Experiment [7] in a line: p53 small molecule agonists, cell-based qHTS assay (AID 1963582; active = well fitted activation curve with a large enough effect in the signal ratio in the repeat runs, not every such curve was filed as active; the % refers to the signal ratio). In outline:
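Reporter line: p53RE-bla. Pre-incubation 5 h, 37 C, 5% CO2; compound (DMSO, pin tool) 16 h, 37 C; B/G FRET substrate 2 h RT; fluorescence intensity read.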

Experiment [8] has as its target Muscarinic acetylcholine receptor M1 (Homo sapiens) (UniProt P11229). Briefly: Cholinergic receptor muscarinic 1 (CHRM1) small molecule antagonists, cell-based qHTS assay (AID 1963588). Also: nearly all actives have a fitted effect of over 40% in size. Summed up:
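CHRM1-CHO calcium-flux assay, antagonist mode. Cells were seeded 18 h, dye-loaded 1 h at 37 C and given compound for 5 min at RT, then acetylcholine was added at 50nM. FDSS fluorescence was read 3 min; 15 concentrations, three runs.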

Experiment [9] can be described thus: cAMP Responsive Elements (CRE) small molecule agonists, cell-based qHTS assay (AID 1963590). Summed up: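 HEK 293T CRE-bla, 2,000 cells/well, 18 h preincubation 37 C/5% CO2; cpds (DMSO) pinned, 3 h; LiveBLAzer B/G FRET substrate, 2 h RT.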
The target in experiment [10] is D(2) dopamine receptor (Homo sapiens) (UniProt P14416). As to the kind of experiment: Dopamine D2 receptor (DRD2) small molecule agonists, cell-based qHTS assay (AID 1963594). Also: nearly all actives have a fitted effect of over 35% in size. In outline:
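HEK293 cells stably expressing human DRD2, pre-treated with PDE inhibitor Ro20-1724 (0.1 mM final) and compound 10 min at room temperature, then stimulated with NKH477 (200nM […]) for 30 min. cAMP read by HTRF (665/620 nm).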

Experiment [11] has the same target. Briefly: Dopamine D2 receptor (DRD2) small molecule antagonists, cell-based qHTS assay (AID 1963595; active = well fitted inhibition curve with a large enough effect in the signal ratio in the repeat runs, with a control signal flat; the % refers to the signal ratio; also: potency is read from the fitted curve at half-maximal effect). Summed up:
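HEK293 cells stably expressing DRD2 were preincubated with 0.1 mM Ro20-1724, then with compound for 10 min at room temperature. Cells were stimulated with 200 nM NKH477 plus 12 nM quinpirole for 30 min, and cAMP was read by HTRF.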

Experiment [12] concerns the target Gonadotropin-releasing hormone receptor (Homo sapiens) (UniProt P30968). Briefly: Human gonadotropin-releasing hormone receptor (GnRHR) small molecule agonists, calcium flux assay in GnRHR-HEK293 cells (AID 1920063). Also: nearly all actives have a fitted effect of over 35% in size. In outline: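 GnRHR-HEK293, 1500 cells/well, 18 h 37 C/5% CO2; Ca dye 1 h 37 C; cpd pinned (DMSO), agonist mode; kinetic FL 480/540, 3 min, 1 s reads; 15 conc, n=3.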

Experiment [13] is described as follows: p53 small molecule agonists, cell-based qHTS assay with human liver microsomes: qHTS cell viability counter screen (AID 1963579). Also: nearly all actives have a fitted effect of over 45% in size. Also: potency is read from the fitted curve at half-maximal effect. In outline: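 Seed p53RE-bla cells at 4,000 per well; incubate 5 h at 37 C; add compound, human liver microsomes and NADPH; incubate 16 h at 37 C; add CellTiter-Glo; after 30 min at room temperature, read luminescence.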
A short description of experiment [14]: p53 small molecule agonists, cell-based qHTS assay with rat liver microsomes: qHTS cell viability counter screen (AID 1963580). Also: nearly all actives have a fitted effect of over 45% in size. Summed up:
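Viability is assessed in parallel with the p53 reporter read: HCT-116 p53RE-bla cells receive compounds plus rat microsomes and NADPH (0.5 mg/mL final apiece), incubate 16 h at 37 C, and then CellTiter-Glo luminescence is recorded.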

Experiment [15] has as its target 5-hydroxytryptamine receptor 2A (Homo sapiens) (UniProt P28223). As to the kind of experiment: 5-hydroxytryptamine receptor 2A (HTR2A) small molecule antagonists, cell-based qHTS assay (AID 1963586). Also: nearly all actives have a fitted effect of over 45% in size. Also: potency is read from the fitted curve at half-maximal effect. In outline: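 Antagonist-mode intracellular calcium assay: DOI (4 nM) added after 5 min compound pre-incubation at room temperature to dye-loaded HTR2A-CHO cells. Fluorescence followed for 3 min, sampled every second.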

Experiment [16] has the same target. As to the kind of experiment: 5-hydroxytryptamine receptor 2A (HTR2A) small molecule agonists, cell-based qHTS assay (AID 1963587). Also: nearly all actives have a fitted effect of over 30% in size. Also: potency is read from the fitted curve at half-maximal effect. In outline: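 CHO cells stably expressing human HTR2A, plated 18 h, loaded with calcium dye 1 h at 37 C. Agonist mode: compounds added and intracellular calcium fluorescence recorded kinetically for 2 min at 1 sec intervals.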
Experiment [17] addresses Muscarinic acetylcholine receptor M1 (Homo sapiens) (UniProt P11229). As to the kind of experiment: Cholinergic receptor muscarinic 1 (CHRM1) small molecule agonists, cell-based qHTS assay (AID 1963589). Also: nearly all actives have a fitted effect of over 35% in size. Summed up:
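Human M1 in stable CHO line; 18 h plating, 1 h dye load 37 C; cpd added (agonist mode); Ca2+ fluorescence kinetic read, 1 s intervals; 15 conc, 3 runs.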

Experiment [18] in a line: cAMP Responsive Elements (CRE) small molecule antagonists, cell-based qHTS assay (AID 1963591; active = well fitted inhibition curve with a large enough effect in the signal ratio in the repeat runs, not every such curve was filed as active; the % refers to the signal ratio). Summed up:
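Beta-lactamase reporter read by FRET substrate (LiveBLAzer B/G) after 2 h at room temperature. CRE-bla HEK293T cells had received compound plus 0.25 uM (final) NKH477 for 3 h at 37 °C.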

The target in experiment [19] is Beta-2 adrenergic receptor (Homo sapiens) (UniProt P07550). As to the kind of experiment: Adrenergic beta2 receptor (ADRB2) small molecule antagonists, cell-based qHTS assay (AID 1963592). Also: series mostly up to about 92 µM; nearly all actives have a fitted effect of over 50% in size. In outline: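 Cells (CHO, stable ADRB2 overexpression) incubated 18-20hr at 37C; compounds added from DMSO; agonist mix (1nM isoproterenol, 100uM IBMX, 25uM Ro-20-1724) added; 0.5hr RT; d2-cAMP and anti-cAMP-cryptate added; 1hr RT; 665/615 nm read.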

For experiment [20] the target is unchanged. As to the kind of experiment: Adrenergic beta2 receptor (ADRB2) small molecule agonists, cell-based qHTS assay (AID 1963593). Also: potency is read from the fitted curve at half-maximal effect.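 As to activation: CHO cells stably overexpressing human ADRB2.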 In outline: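 CHO cells stably over-expressing ADRB2 were plated overnight at 37C, then dosed with compounds plus a stimulation mix containing 100uM IBMX and 25uM Ro-20-1724 for 0.5hr at room temperature. cAMP was measured by HTRF competition, 1hr.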

The structures appear in SMILES notation. Values joined by “and” are separate entries in the source; they are usually repeats but may differ in a detail not shown here. Equal values may be shown once. A number with no mark means an inactive call. Records with an inconclusive call do not appear. Active and inactive are the calls of the source. Unless noted, calls follow the shape of the full dose curve.

D(2) dopamine receptor (Homo sapiens), sequence (P14416 whole entry, looked up): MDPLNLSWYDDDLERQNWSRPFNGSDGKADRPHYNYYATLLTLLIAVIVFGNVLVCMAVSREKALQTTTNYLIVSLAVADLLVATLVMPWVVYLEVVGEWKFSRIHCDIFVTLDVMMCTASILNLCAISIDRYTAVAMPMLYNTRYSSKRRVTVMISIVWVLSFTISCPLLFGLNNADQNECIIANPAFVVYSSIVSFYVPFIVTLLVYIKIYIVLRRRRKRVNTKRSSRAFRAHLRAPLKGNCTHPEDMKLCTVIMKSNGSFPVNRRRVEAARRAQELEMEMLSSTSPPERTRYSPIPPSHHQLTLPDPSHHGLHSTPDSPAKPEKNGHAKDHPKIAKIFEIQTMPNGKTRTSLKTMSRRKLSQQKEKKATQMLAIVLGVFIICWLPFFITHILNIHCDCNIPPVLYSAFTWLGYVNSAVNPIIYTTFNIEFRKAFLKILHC
Beta-2 adrenergic receptor (Homo sapiens), sequence (P07550 whole entry, looked up): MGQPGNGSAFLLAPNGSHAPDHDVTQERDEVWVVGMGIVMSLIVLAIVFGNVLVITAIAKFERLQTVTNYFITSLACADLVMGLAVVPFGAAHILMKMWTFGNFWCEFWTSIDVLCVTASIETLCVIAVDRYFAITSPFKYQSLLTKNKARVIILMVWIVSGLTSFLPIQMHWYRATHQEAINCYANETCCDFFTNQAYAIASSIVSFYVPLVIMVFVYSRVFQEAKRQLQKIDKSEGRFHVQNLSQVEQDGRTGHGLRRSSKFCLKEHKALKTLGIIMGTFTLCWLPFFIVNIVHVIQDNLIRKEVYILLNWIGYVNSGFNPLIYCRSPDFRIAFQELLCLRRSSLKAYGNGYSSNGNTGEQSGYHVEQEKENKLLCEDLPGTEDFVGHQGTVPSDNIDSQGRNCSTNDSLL
KiSS-1 receptor (Homo sapiens), sequence (Q969F8 whole entry, looked up): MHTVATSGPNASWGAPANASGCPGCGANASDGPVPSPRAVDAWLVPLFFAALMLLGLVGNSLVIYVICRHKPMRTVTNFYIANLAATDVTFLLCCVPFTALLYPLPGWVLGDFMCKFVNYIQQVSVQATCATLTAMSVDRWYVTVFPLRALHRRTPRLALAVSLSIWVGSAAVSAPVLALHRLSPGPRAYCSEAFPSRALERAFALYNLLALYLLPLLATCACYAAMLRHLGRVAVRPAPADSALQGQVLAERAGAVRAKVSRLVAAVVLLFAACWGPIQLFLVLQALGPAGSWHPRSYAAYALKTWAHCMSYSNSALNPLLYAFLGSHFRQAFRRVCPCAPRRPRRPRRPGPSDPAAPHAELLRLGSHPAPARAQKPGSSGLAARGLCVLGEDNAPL
5-hydroxytryptamine receptor 2A (Homo sapiens), sequence (P28223 whole entry, looked up): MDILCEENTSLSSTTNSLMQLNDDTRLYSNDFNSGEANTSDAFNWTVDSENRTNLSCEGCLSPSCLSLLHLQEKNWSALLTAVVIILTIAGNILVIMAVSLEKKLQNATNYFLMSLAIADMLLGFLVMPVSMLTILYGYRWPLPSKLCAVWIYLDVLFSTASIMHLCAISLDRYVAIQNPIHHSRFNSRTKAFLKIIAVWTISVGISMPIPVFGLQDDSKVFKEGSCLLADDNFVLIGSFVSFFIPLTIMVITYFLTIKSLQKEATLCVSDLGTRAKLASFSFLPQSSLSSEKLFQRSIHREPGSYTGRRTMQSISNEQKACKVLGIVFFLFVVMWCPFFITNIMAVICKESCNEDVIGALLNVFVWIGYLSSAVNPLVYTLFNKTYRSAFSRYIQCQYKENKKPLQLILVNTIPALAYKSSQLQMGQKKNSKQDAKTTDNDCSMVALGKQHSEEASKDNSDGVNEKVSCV
Gonadotropin-releasing hormone receptor (Homo sapiens), sequence (P30968 whole entry, looked up): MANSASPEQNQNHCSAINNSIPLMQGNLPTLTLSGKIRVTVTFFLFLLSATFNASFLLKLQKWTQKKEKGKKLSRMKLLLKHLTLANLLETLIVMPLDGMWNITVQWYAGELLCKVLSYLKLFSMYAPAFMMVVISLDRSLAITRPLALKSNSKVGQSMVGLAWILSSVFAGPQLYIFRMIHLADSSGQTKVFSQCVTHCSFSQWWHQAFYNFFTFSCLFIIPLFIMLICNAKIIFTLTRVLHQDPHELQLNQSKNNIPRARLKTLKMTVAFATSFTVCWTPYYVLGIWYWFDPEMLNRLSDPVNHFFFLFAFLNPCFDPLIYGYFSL
Muscarinic acetylcholine receptor M1 (Homo sapiens), sequence (P11229 whole entry, looked up): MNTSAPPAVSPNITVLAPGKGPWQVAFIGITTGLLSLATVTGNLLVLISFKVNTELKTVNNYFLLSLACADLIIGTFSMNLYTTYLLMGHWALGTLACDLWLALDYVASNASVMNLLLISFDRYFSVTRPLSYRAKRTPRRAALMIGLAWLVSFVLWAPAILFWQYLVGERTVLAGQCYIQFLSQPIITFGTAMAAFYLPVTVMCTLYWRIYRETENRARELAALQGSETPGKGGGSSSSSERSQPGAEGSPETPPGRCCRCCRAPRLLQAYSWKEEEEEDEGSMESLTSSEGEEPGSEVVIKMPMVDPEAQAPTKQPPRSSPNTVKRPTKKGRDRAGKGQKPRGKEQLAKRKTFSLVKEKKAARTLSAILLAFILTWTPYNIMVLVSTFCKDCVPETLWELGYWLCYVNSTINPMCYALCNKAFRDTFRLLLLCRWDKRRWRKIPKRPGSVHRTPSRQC

Regarding `Nc1ccc(Cc2ccc(N)c(Cl)c2)cc1Cl`, the Potency entry in experiment [1], in [2], in [3], in [4], in experiment [5] and in [6] was “inactive” in each case. Moreover, the Potency entry in [7], in experiment [8], in experiment [9], in experiment [10] and in [11] was “inactive” throughout.
Consider `O=C(Nc1ccccc1)c1ccccc1I`, for which the Potency entry in [1], in experiment [12], in [3], in experiment [13], in experiment [14] and in experiment [6] was “inactive” in each case. For the same molecule, the Potency result in experiment [15], in [16], in experiment [8], in [17], in experiment [9] and in experiment [18] was “inactive” throughout. In addition, the Potency entry in [19], in [10] and in [11] was “inactive” throughout.
Turning to `CCCCNC(=O)OCC#CI`, the Potency was 24.2 µM (active) and 24.3 µM (active) in experiment [1]; 68.6 µM (active) in experiment [11]. Also, the Potency result in [2], in experiment [3], in [4], in [5], in [13] and in experiment [14] was “inactive” throughout. Further, the Potency result in [6], in experiment [15], in [8], in experiment [17], in [19] and in experiment [20] was “inactive” each time. Besides, the Potency entry in experiment [10] is “inactive”.
As to `ClC1=C(Cl)[C@]2(Cl)[C@@H]3[C@@H](Cl)[C@H]4O[C@H]4[C@@H]3C1(Cl)C2(Cl)Cl`, the Potency result in experiment [1], in experiment [2], in [4], in experiment [5], in experiment [13] and in experiment [14] was “inactive” throughout. Further, the Potency result in experiment [6], in experiment [15], in experiment [16] and in experiment [8] was “inactive” in each case. The Potency in experiment [20] is 61.1 µM (active).
As for `O=S(=O)(c1ccc(Cl)cc1)c1ccc(Cl)cc1`, the Potency result in [1], in [2], in [3], in [5], in experiment [17] and in experiment [9] was “inactive” in each case. Also, the Potency result in [19] and in experiment [10] was “inactive” throughout. Also, the Potency in experiment [15] is 10.7 µM (active).
Regarding `CCN(CC)C(=O)N[C@@H]1C=C2c3cccc4[nH]cc(c34)C[C@@H]2N(C)C1`, the Potency entry in [1], in experiment [12], in experiment [3], in experiment [4], in experiment [5] and in [13] was “inactive” in each case. Also, the Potency entry in experiment [14], in experiment [6], in experiment [7], in experiment [9] and in experiment [11] was “inactive” throughout.
On to `CS/C(C)=N/OC(=O)N(C)SN(C)C(=O)O/N=C(\C)SC`, for which the figures for the Potency in [1] and in [16] were 68.6 µM (active) and 43.6 µM (active), respectively. Moreover, the Potency entry in experiment [12], in [3], in experiment [13], in [14], in experiment [6] and in [7] was “inactive” each time. For the same molecule, the Potency entry in experiment [15], in experiment [8], in experiment [17], in experiment [9], in experiment [18] and in experiment [19] was “inactive” throughout. In addition, the Potency result in experiment [20], in experiment [10] and in experiment [11] was “inactive” throughout.
For the molecule `CC(=O)C(Cl)(Cl)Cl`, the Potency in experiment [1] was 20.9 µM (active); in experiment [6], 24.8 µM (active). The Potency result in experiment [2], in experiment [3], in experiment [5], in [13], in [16] and in experiment [17] was “inactive” in each case. In addition, the Potency entry in [10] and in experiment [11] was “inactive” in each case.
With `CCOP(=O)(OCC)Oc1nc(Cl)c(Cl)cc1Cl`, the Potency result in experiment [1], in experiment [2], in [3], in experiment [13], in [14] and in experiment [6] was “inactive” throughout. For the same molecule, the Potency entry in experiment [15], in [16], in experiment [8], in experiment [10] and in experiment [11] was “inactive” each time.
In the case of `Oc1ccc(C2(c3ccc(O)cc3)CCCCC2)cc1`, the Potency entry in experiment [1], in [2], in experiment [3], in experiment [4], in [5] and in experiment [14] was “inactive” each time. In addition, the Potency result in experiment [15], in experiment [16], in [8], in experiment [9], in experiment [10] and in [11] was “inactive” in each case. Also, the Potency in [13] is 43.3 µM (active).

(Values after PubChem BioAssay (Tox21).)
